Screening data (PubChem)
Rows were chosen to be rich in hits. Some 0.49% of all compounds tested hit in one or more screens of this group.
EPAC1 agonist: EPAC1 (human) agonism. EPAC1 agonist qHTS, biochemical assay; response scale: 100% = response to 6.5 mM cAMP. O95398. Potency, µM (highest dose often 154 µM), for inactives: at the highest dose activation, most hits filed as activators. 360,000 compounds, 0.073% hits; further: nearly all actives have a fitted effect of over 60% in size
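Nucleotide exchange by EPAC1 (100 nM) on Rap1B–BODIPY-GDP (250 nM) in the presence of 50 uM GDP is tracked fluorescently at 480/540 nm over 30 min. Signals are normalized to a 6.5 mM cAMP control.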
EPAC2 agonist: EPAC2 (human) agonism; EPAC2 activation, biochemical qHTS; response scale: 100% = 6.5 mM cAMP response; Potency, µM (top dose mostly 154 µM), for inactives: at the highest dose activation, most hits filed as activators; 360,000 compounds, 0.079% hits; AID 720711; further: nearly all actives have a fitted effect of over 50% in size
Target sequence (Q8WZA2 whole entry, looked up): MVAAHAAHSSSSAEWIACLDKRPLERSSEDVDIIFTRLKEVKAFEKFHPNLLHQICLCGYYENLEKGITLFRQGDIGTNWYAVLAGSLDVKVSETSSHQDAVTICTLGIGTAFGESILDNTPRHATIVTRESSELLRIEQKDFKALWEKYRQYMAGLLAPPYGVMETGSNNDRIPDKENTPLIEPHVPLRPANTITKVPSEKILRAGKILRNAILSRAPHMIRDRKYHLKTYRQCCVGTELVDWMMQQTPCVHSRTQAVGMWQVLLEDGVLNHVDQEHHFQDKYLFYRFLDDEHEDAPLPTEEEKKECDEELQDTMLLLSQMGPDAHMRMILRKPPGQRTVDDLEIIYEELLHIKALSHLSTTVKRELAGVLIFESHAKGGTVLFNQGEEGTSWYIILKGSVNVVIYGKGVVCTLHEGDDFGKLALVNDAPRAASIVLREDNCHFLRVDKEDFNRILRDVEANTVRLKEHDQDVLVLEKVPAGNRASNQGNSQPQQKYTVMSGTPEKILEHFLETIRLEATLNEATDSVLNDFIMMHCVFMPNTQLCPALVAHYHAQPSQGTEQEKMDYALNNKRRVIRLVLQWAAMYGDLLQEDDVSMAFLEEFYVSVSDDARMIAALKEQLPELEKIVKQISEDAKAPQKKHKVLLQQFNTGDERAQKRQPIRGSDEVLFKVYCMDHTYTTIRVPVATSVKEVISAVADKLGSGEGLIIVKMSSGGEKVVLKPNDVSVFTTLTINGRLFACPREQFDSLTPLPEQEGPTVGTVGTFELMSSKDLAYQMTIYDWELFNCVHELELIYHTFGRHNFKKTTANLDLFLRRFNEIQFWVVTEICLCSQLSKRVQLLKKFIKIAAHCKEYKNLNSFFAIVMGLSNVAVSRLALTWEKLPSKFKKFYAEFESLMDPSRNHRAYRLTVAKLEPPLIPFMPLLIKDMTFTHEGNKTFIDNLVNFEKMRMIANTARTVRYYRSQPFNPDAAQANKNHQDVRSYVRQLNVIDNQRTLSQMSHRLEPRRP
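In this primary screen, activation is scored as increased exchange of BODIPY-GDP from Rap1B by 100 nM EPAC2, with 50 uM GDP as competitor. Signal is normalized to the 6.5 mM cAMP agonist control.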
EPAC1 antag: antagonists of human EPAC1. O95398. EPAC1 GEF assay, Rap1b-BODIPY-GDP exchange fluorescence. Potency, µM (doses to about 115 µM), for the others: top-dose activity change, negative = inhibition, hits mostly inhibitors. 360,000 compounds, 0.14% hits. AID 720709;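 further: plate controls were vehicle for no effect and positive control for full effect; nearly all actives have a fitted effect of over 50% in size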
EPAC2 antagonist: EPAC2 (human) antagonism | 360,000 compounds, 0.18% hits | EPAC2 GEF exchange of Rap1B-BODIPY-GDP, fluorescence | Q8WZA2 | Potency, µM (top dose mostly 114 µM), without a hit: at the top dose activity, negative = inhibition, most hits filed as inhibitors; further: on the % scale 0 is the no-effect control and ±100 the full control effect; nearly all actives have a fitted effect of over 45% in size
USP1 inh: USP1/UAF1 (human) deubiquitinase inhibition; O94782; recombinant USP1/UAF1, Ub-Rhodamine cleavage fluorescence; Potency, µM (doses to about 57.1 µM), for inactives: at the top dose activity change, negative = inhibition, usual class: inhibitors; 390,000 compounds, 0.23% hits; AID 743255; further: on the % scale 0 is the no-effect control and ±100 the full control effect; nearly all actives have a fitted effect of over 60% in size
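USP1/UAF1 complex at 1 nM was preincubated with compound for 15 min at room temperature, then Ub-Rho substrate (150nM final) was added. Fluorescence (480/540 nm) was read kinetically, 6 reads every 60 seconds.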
Numbers without * were called inactive; ? = inconclusive; . = not tested or not shown. The call rests on the fitted dose curve; in most records, active means well fitted curve in the direction sought with a large enough effect; inconclusive means small, poorly fitted or top-dose-only effect, or another doubt; inactive means no such curve, though single readings can be large; an effect the other way counts as inactive or inconclusive. Potency means the concentration at half of the fitted maximal effect.

SMILES	EPAC1 agonist	EPAC2 agonist	EPAC1 antag	EPAC2 antagonist	USP1 inh
COc1cccc(CC(=O)Nc2nc(-c3cccnc3)cs2)c1	2.3%	9.3%	16.1%	-1.8%	-0.7%
O=C(O)c1ccc2c(c1)[C@@H]1C=CC[C@@H]1[C@H](c1ccccn1)N2	8.2%	12.3%	4.8%	0.8%	31.6µM*
CCc1ccc(-n2c(=O)c3c4c(sc3n(CC(=O)N3CCC(C)CC3)c2=O)CCC4)cc1	.	.	.	.	-21.4%
COc1cccc(C(=O)Nc2c(C(=O)NC(C)(C)C)oc3ccccc23)c1	.	.	.	.	-34.3%
Cc1cc(NC2=CC(=O)C(=O)c3ccccc32)no1	0.5%	10.0%	?	?	2.51µM*
N#C/C(=C/c1ccc(N2CCCCCC2)o1)c1cccc(F)c1	12.9%	15.3%	-2.3%	-0.6%	25.1µM*
COc1ccc(CC(=O)Nc2nc(-c3cccnc3)cs2)cc1	-9.6%	-10.2%	12.6µM*	-3.0%	-0.9%
CCCCCn1c(=N)c(S(=O)(=O)c2ccccc2)cc2c(=O)n3cccc(C)c3nc21	.	.	.	.	-31.1%
O=C(c1cccc(-n2cccc2)c1)N1CCN(S(=O)(=O)c2ccccc2)CC1	12.5%	6.9%	79.4µM*	-4.9%	-6.9%
CCN(CC)CCNC(=O)c1ccc2c(=O)n3nc(Nc4cccc(Cl)c4C)sc3nc2c1	.	.	.	.	-25.8%
COc1cc([C@@H]2Nc3c(F)cccc3[C@@H]3C=CC[C@@H]32)cc(Br)c1OC	.	.	.	.	-10.6%
COc1cc2nc(SCC(=O)Nc3ccccc3C)n3nc(CCn4c(C)nc5ccccc54)nc3c2cc1OC	.	.	.	.	-4.1%
COc1cc(/C=C2\SC(=S)N(CC(=O)O)C2=O)ccc1OS(=O)(=O)c1ccc(C)cc1	-11.5%	-11.6%	89.1µM*	?	-16.1%
CCCn1c(O)c(N=Nc2ccc3ccccc3n2)c2ccccc21	-5.3%	89.1µM*	1.5%	68.2%	-17.1%
Cc1ccc(C2C=C(c3ccc(Cl)cc3)Nc3nc(NC(=O)c4ccco4)nn32)cc1 (configuration not stated)	.	.	.	.	-20.5%
CCOc1ccc(Nc2oc(-c3ccc(COc4ccc(C)cc4)o3)nc2C#N)cc1	.	.	.	.	1.9%
COc1cccc(CNC(=O)CCc2c(C)nc3c(c(C)nn3-c3ccc(C)c(C)c3)c2C)c1	.	.	.	.	-5.8%
CC(=O)N1N=C(c2ccccc2)OC1c1ccc([N+](=O)[O-])s1 (configuration not stated)	19.0%	5.6%	-2.8%	-1.7%	25.1µM*
CN1C(=O)c2ccccc2Sc2ccc(NC(=O)NCc3cccc(Cl)c3)cc21	.	.	.	.	0.5%
CCN(Cc1ccccc1)C(=O)C(CC(C)C)NS(=O)(=O)c1ccc2c(c1)CCN2C(C)=O (configuration not stated)	.	.	.	.	-29.0%
Cc1ccc(C)c(S(=O)(=O)N2CCN(C(=O)CCCc3c[nH]c4ccccc34)CC2)c1	112µM*	14.7%	-22.3%	-7.2%	-15.4%
O=C(O)C(Cc1c[nH]c2ccccc12)NS(=O)(=O)c1cccc(Cl)c1Cl (configuration not stated)	1.7%	10.6%	-14.3%	44.7µM*	0.7%
CN(C)CC/C=C1/c2ccccc2Sc2c(O)cc(Cl)cc21	0.8%	10.0%	-0.8%	35.5µM*	-15.6%
CCOc1ccc(/C=C(\C#N)C(=O)Nc2cccnc2)cc1	-5.0%	-7.2%	10.1%	4.1%	-20.0%
CCN1CCc2c(sc(NC(=O)c3ccc(S(=O)(=O)N4CCCCCC4)cc3)c2C(=O)NC)C1	112µM*	-125.1%	-25.5%	161.1%	-18.9%
SMILES	EPAC1 agonist	EPAC2 agonist	EPAC1 antag	EPAC2 antagonist	USP1 inh
CCCN1CC=C2C(C#N)=C(N)C(C#N)(C#N)C(c3cccc(OC)c3OC)C2C1 (configuration not stated)	?	7.0%	-7.7%	22.4µM*	-25.2%
COc1cc2nc(N3CCN(c4cc(C)ccc4C)CC3)nc(N)c2cc1OC	12.9%	26.3%	-21.3%	-6.3%	-22.4%
COc1cc(OC)c(NC2=CC(=O)C(=O)c3ccccc32)cc1Cl	-8.2%	-9.6%	-1.1%	-8.0%	17.8µM*
CCNc1ccc(Br)cc(C(=O)/C=C/c2c(Cl)cccc2Cl)c1=O	15.1%	13.8%	?	2.1%	?
COc1ccc(CC(=O)Nc2ccc(C(N)=O)cc2)cc1	6.5%	14.1%	-21.2%	-1.2%	-5.1%
O=C1NC(=S)S/C1=C\c1cc(Cl)cc(Cl)c1O	-9.9%	-11.0%	39.8µM*	56.2µM*	?
O=S(=O)(O)c1cc(O)ccc1O	-31.5%	-2.9%	3.1%	-7.0%	-28.1%
